This note sets out measurements from PubChem BioAssay (Tox21).

A number with no mark means an inactive call. Inconclusive results are not listed. Calls of active or inactive are those of the source. Unless noted, calls come from the whole dose curve; as a rule, active = well fitted curve in the direction sought with a large enough effect in the repeat runs; inconclusive = weak or mixed curves; inactive = no such curve, though single readings can be large; an effect the other way counts as inactive or inconclusive.

In experiment [1] the target is Progesterone receptor (Homo sapiens) (UniProt P06401). The experiment in a line: qHTS assay to identify small molecule agonists of the progesterone receptor (PR) signaling pathway (AID 1346784; calls by dose curve; note: nearly all actives have a fitted effect of over 30% in size; note: potency is the fitted concentration of half-maximal effect). In short, it runs like this: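 HEK 293T PR-UAS-bla reporter cells, 2% charcoal-stripped FBS; 6 hr settle at 37C/5% CO2, compound (DMSO) 16 hr, LiveBLAzer B/G FRET substrate 2 hr RT, fluorescence intensity read.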
Progesterone receptor (Homo sapiens), sequence (P06401 whole entry, looked up): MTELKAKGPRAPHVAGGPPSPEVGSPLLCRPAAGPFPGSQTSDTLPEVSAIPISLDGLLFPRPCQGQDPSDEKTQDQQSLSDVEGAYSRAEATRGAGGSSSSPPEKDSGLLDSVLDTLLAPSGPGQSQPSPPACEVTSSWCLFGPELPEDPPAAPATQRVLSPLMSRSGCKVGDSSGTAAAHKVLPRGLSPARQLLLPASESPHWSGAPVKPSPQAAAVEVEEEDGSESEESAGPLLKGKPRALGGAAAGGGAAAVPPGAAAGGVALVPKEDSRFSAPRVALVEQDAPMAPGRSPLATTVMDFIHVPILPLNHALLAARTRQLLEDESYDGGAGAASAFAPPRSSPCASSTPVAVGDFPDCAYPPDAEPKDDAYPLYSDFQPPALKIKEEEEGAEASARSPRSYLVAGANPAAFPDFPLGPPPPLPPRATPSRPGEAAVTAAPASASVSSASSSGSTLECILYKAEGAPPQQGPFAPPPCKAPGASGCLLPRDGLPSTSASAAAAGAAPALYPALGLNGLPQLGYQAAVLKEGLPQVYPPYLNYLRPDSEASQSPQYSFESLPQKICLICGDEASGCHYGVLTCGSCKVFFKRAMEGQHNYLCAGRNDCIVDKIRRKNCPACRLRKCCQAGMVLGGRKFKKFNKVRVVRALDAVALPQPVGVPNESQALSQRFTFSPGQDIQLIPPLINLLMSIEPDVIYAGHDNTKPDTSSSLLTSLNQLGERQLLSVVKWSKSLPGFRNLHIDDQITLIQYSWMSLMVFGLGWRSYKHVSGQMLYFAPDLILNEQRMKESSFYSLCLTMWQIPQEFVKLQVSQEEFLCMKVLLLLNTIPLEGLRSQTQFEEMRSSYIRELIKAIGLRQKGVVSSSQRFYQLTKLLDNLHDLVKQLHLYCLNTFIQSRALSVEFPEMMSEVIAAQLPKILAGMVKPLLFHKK

Experiment [2] shares this target. The experiment in a line: qHTS assay to identify small molecule antagonists of the progesterone receptor (PR) signaling pathway (AID 1346795; active = well fitted inhibition curve with a large enough effect in the signal ratio in the repeat runs, not every such curve was filed as active; the % refers to the signal ratio; note: potency is the fitted concentration of half-maximal effect). In short, it runs like this: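 Beta-lactamase reporter, HEK293T PR-UAS-bla line; 2% charcoal-stripped FBS; 6 hr pre-incubation, 37C/5% CO2. Compound + R5020 1 nM final, 16 hr. LiveBLAzer B/G FRET substrate, 2 hr RT; fluorescence intensity read.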
(In general: qHTS replaces the single test concentration by a dilution series.)

The nature of experiment [3]: qHTS assay to identify small molecule antagonists of the progesterone receptor (PR) signaling pathway - cell viability counter screen (AID 1346798). Note: series mostly up to about 92 µM; nearly all actives have a fitted effect of over 50% in size. The essentials:
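Luminescence readout (CellTiter-Glo, 30 min, RT) of viability in PR-UAS-bla HEK293T cells exposed to compound and R5020 agonist for 16 hr at 37C, 5% CO2; run in the same wells as the beta-lactamase reporter read.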

A short description of experiment [4]: qHTS assay to identify small molecule antagonists of the TGF-beta/Smad signaling pathway - cell viability counter screen (AID 1346824). Note: nearly all actives have a fitted effect of over 50% in size. In short, it runs like this:
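SBE-bla HEK 293T cells, incubated overnight, then compound plus 0.25 ng/mL TGF-beta1 (stock added) for 5 hr at 37 C. Viability was read in the same wells by CellTiter-Glo luminescence after 30 min at room temperature.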

Experiment [5] in a line: qHTS assay to identify small molecule agonists of the TGF-beta/Smad signaling pathway - cell viability counter screen (AID 1346829). Note: top concentration of the series differs between compounds; nearly all actives have a fitted effect of over 45% in size. In short, it runs like this: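 Tox21 qHTS format: SBE-bla HEK 293T cells treated with DMSO-dissolved compounds for 5 hr; CellTiter-Glo luminescence after 30 min at room temperature.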
Experiment [6] can be described thus: qHTS assay to identify small molecule agonists of the TGF-beta/Smad signaling pathway (AID 1346859; active = well fitted activation curve with a large enough effect in the signal ratio in the repeat runs, not every such curve was filed as active; the % refers to the signal ratio; note: series mostly up to about 77 µM). In short, it runs like this: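 Read-out: fluorescence at 460 and 530 nm (405 nm excitation) after a 2 hr room-temperature incubation with beta-lactamase FRET substrate. SBE-bla HEK 293T cells had been treated with test compounds for 5 hr at 37 C.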
The target of experiment [7] is Thyrotropin-releasing hormone receptor (Homo sapiens) (UniProt P34981). The experiment in a line: qHTS assay to identify small molecule antagonists of the thyrotropin-releasing hormone receptor (TRHR) signaling pathway (AID 1346877; active = well fitted inhibition curve with a large enough effect in the repeat runs, not every such curve was filed as active; note: series mostly up to about 51 µM). The essentials:
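TRHR-expressing HEK293 cells were seeded, cultured 18 h at 37 °C, then loaded with calcium dye for 2 h. Compounds were pre-incubated 5 min at room temperature before 1 nM TRH (final) was added, and kinetic fluorescence was recorded for 3 min.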

Experiment [8] can be described thus: Human pregnane X receptor (PXR) small molecule agonists, qHTS cell viability counter screen (AID 1346977). Note: nearly all actives have a fitted effect of over 50% in size. In short, it runs like this:
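Fluorescence read-out (CellTiter-Fluor) of viability in PXR-Luc HepG2 cells, multiplexed with the luciferase agonist read. Compounds in DMSO added after 5hr plating; 24hr total exposure at 37C, 5% CO2.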

Experiment [9] is described as follows: Caspase-3/7 induction in HepG2 cells by small molecules, qHTS assay (AID 1346978). Note: nearly all actives have a fitted effect of over 15% in size. In short, it runs like this:
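Wild-type HepG2 cells, 2,000/well, settled 5 hr at 37 C and 5% CO2, then compound-treated for 17 hr; caspase-3/7 activity read by luminescent Caspase-Glo 3/7 after 30 min at room temperature.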

A short description of experiment [10]: Caspase-3/7 induction in CHO-K1 cells by small molecules, qHTS cell viability counter screen (AID 1346979). Note: nearly all actives have a fitted effect of over 35% in size. In short, it runs like this:
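CHO-K1 wt, 1,500 cells/well; 5hr pre-incubation 37C/5% CO2; compound pin transfer (DMSO); 16hr exposure; CellTiter-Fluor added, 1hr, fluorescence read.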

Experiment [11] in a line: Caspase-3/7 induction in CHO-K1 cells by small molecules, qHTS assay (AID 1346980). Note: nearly all actives have a fitted effect of over 15% in size. In short, it runs like this: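 Wild-type CHO-K1 cells exposed to compounds for 17hr at 37 C, 5% CO2. Caspase-3/7 activity then measured by Caspase-Glo 3/7 luminescence after 30min at room temperature.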
The nature of experiment [12]: Caspase-3/7 induction in HepG2 cells by small molecules, qHTS cell viability counter screen (AID 1346981). Note: series mostly up to about 92 µM; nearly all actives have a fitted effect of over 30% in size. The essentials:
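Wild-type HepG2 cells (2,000/well) were allowed to settle for 5 hr at 37 C, 5% CO2, then dosed with compounds in DMSO by pin transfer. After 16 hr at 37 C, CellTiter-Fluor was added and fluorescence read 1 hr later.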

Experiment [13] deals with Nuclear receptor subfamily 1 group I member 2 (Homo sapiens) (UniProt O75469). The experiment in a line: Human pregnane X receptor (PXR) small molecule agonists, qHTS assay (AID 1346982). Note: nearly all actives have a fitted effect of over 35% in size. Note: potency is the fitted concentration of half-maximal effect. The essentials: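 PXR-Luc HepG2 cells (CYP3A4 promoter-driven luciferase) were seeded in medium with 5% charcoal-stripped FBS, left 5 hr at 37 C, then exposed to compounds in DMSO for 24 hr. Luminescence was read after ONE-Glo addition.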
Nuclear receptor subfamily 1 group I member 2 (Homo sapiens), sequence (O75469 whole entry, looked up): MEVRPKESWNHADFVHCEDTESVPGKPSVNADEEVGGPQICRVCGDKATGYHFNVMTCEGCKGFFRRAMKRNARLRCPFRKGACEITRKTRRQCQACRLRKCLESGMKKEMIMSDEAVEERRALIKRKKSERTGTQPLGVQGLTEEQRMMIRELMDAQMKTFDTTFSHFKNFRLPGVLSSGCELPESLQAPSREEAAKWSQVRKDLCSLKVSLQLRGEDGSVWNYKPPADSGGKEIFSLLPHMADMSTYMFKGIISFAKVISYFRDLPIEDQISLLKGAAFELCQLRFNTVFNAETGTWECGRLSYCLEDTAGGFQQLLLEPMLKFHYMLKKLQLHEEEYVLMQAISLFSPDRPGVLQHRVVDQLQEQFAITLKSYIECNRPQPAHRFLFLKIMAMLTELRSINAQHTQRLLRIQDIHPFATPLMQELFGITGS

Experiment [14] addresses Cytochrome P450 2D6 (Homo sapiens) (UniProt P10635). Kind of experiment: Cytochrome P450 Family 2 Subfamily D Member 6 (CYP2D6) small molecule antagonists: luciferase reporter qHTS assay (AID 1671196). For activity change, negative = inhibition: series mostly up to about 120 µM. Note: nearly all actives have a fitted effect of over 50% in size. Note: potency is the fitted concentration of half-maximal effect. In short, it runs like this:
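CYP2D6 enzyme–substrate mix was held with compound for 10 min at room temperature, then NADPH regeneration solution was added and the reaction ran 1 h at room temperature. Luciferin product was detected by luminescence after 20 min with detection reagent.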

Experiment [15] addresses Cytochrome P450 2C19 (Homo sapiens) (UniProt P33261). Kind of experiment: Cytochrome P450 Family 2 Subfamily C Member 19 (CYP2C19) small molecule antagonists: luciferase reporter qHTS assay (AID 1671197). For activity change, negative = inhibition: series mostly up to about 120 µM. Note: nearly all actives have a fitted effect of over 65% in size. Note: potency is the fitted concentration of half-maximal effect. The essentials: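 Relative luminescence units recorded 20 min after the detection reagent stopped a 1 h, 37C CYP2C19 reaction on proluciferin substrate, which was started by NADPH regeneration following 10 min room-temperature compound preincubation; ketoconazole positive control.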
On the technique in general: A reporter such as luciferase makes a cellular process visible.

Experiment [16] deals with Thyrotropin-releasing hormone receptor (Homo sapiens) (UniProt P34981). Kind of experiment: qHTS assay to identify small molecule agonists of the thyrotropin-releasing hormone receptor (TRHR) signaling pathway (AID 1346891; calls by dose curve; note: series mostly up to about 58 µM). In short, it runs like this:
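HEK293/TRHR cells, 1500 per well, 18 h 37 °C; Ca dye 2 h 37 °C; pin-tool compound addition (agonist mode); kinetic fluorescence 3 min, 1 s reads; 15 concentrations, triplicate.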

Experiment [17] is described as follows: qHTS assay to identify small molecule agonists of the progesterone receptor (PR) signaling pathway - cell viability counter screen (AID 1346799; calls by dose curve; note: nearly all actives have a fitted effect of over 45% in size). The essentials:
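HEK293T PR-UAS-bla, 3,000 cells/well, 2% charcoal-stripped FBS; 6 h settle, compound 16 h at 37C/5% CO2; LiveBLAzer 2 h RT, then CellTiter-Glo 30 min RT, luminescence read.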

Experiment [18] deals with Nuclear receptor subfamily 1 group I member 2 (Rattus norvegicus) (UniProt Q9R1A7). Kind of experiment: Rat pregnane X receptor (rPXR) activation by small molecules, qHTS assay (AID 1346983). Note: nearly all actives have a fitted effect of over 20% in size. The following applies: rPXR luciferase reporter cells, One-Glo luminescence, 24 h; max activation: hits give high values. In short, it runs like this: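 Cell-based rPXR activation assay: rPXR cells, 2,000 per well, rested 5hr at 37 C, then exposed to compounds in DMSO for 24 hr at 37 C. Luciferase activity read by One-Glo luminescence after 30 min at room temperature.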
Nuclear receptor subfamily 1 group I member 2 (Rattus norvegicus), sequence (Q9R1A7 whole entry, looked up): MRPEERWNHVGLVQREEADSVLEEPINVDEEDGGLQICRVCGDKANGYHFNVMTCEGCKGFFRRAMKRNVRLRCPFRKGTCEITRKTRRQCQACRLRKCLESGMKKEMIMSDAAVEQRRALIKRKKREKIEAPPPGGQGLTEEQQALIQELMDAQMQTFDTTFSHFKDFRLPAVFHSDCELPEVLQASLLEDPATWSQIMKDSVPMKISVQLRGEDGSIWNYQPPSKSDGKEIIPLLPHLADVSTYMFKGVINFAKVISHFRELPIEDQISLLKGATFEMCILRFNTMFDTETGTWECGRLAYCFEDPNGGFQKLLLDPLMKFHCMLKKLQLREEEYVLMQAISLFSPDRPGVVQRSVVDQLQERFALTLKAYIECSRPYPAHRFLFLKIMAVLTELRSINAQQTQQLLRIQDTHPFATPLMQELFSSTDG

In experiment [19] the target is Nuclear receptor subfamily 1 group I member 2 (Homo sapiens) (UniProt O75469). The experiment in a line: CYP3A4 induction through human pregnane X receptor (PXR) by small molecules, qHTS assay (AID 1346984). Note: nearly all actives have a fitted effect of over 40% in size. In short, it runs like this: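 DPX-2 cells (HepG2 co-transfected with PXR and CYP3A4 promoter-luciferase) treated with compounds 24 h at 37C; luciferin-IPA CYP3A4 substrate 3uM final added for 3 h, then One-Glo; luminescence read. qHTS format.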

Experiment [20] has the same target. The experiment in a line: Human pregnane X receptor (PXR) activation by small molecules, qHTS assay (AID 1346985). Note: nearly all actives have a fitted effect of over 40% in size. In short, it runs like this: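 DPX-2 cells (HepG2 co-transfected with a PXR response element and a CYP3A4-promoter luciferase construct) were seeded at 2,000 per well, rested 5 hr at 37C, then exposed to DMSO-dissolved compounds for 24 hr. Activation was read as luciferase luminescence.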
% is set by controls: 0 for no effect and ±100 for the full control effect.

Cytochrome P450 2D6 (Homo sapiens), sequence (P10635 whole entry, looked up): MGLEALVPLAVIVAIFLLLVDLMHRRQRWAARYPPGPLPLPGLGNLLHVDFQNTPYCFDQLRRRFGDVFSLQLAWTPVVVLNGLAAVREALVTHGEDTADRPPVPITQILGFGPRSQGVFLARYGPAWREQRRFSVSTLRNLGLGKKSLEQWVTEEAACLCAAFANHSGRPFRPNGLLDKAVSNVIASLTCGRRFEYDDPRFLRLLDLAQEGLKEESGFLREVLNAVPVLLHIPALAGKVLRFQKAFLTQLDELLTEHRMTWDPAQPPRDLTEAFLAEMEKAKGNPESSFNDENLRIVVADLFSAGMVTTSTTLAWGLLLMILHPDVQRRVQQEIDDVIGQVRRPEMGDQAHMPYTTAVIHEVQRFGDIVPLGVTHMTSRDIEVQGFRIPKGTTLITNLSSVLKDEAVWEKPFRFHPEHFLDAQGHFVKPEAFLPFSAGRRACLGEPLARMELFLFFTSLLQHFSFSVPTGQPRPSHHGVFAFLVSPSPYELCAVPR
Cytochrome P450 2C19 (Homo sapiens), sequence (P33261 whole entry, looked up): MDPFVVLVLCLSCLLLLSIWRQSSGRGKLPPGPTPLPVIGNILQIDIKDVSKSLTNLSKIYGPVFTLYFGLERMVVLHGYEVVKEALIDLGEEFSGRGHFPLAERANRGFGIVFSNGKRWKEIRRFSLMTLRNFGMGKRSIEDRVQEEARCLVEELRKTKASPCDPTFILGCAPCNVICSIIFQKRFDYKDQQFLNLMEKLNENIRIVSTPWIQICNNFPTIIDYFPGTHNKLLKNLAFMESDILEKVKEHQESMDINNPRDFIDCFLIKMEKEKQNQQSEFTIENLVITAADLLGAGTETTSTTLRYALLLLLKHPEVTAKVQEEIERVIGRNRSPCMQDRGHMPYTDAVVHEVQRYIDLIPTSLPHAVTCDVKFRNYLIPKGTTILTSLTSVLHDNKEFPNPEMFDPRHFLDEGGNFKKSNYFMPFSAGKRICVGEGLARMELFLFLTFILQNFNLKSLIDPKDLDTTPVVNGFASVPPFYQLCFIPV
Thyrotropin-releasing hormone receptor (Homo sapiens), sequence (P34981 whole entry, looked up): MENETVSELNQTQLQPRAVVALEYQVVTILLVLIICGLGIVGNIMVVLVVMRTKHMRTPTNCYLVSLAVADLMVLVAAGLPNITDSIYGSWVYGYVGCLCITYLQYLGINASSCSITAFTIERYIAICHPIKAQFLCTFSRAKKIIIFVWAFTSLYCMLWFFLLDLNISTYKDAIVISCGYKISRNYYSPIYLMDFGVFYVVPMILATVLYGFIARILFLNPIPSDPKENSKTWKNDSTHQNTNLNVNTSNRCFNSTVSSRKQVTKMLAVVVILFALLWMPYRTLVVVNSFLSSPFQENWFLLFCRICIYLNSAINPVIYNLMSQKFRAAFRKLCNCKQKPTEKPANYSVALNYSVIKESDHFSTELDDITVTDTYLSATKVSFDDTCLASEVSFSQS

Turning to `CCCOC(=O)CC`, the Potency result in [1], in experiment [2], in [3], in experiment [8], in [10] and in experiment [12] was “inactive” throughout. In addition, the Potency result in experiment [13], in [14] and in experiment [15] was “inactive” each time. The compound was classed as inactive in experiment [4], in [5], in experiment [6], in experiment [7], in [9] and in [11].
In the case of `CCCCCCCCCC[N+](C)(C)[O-]`, the Potency entry in [1], in [2], in experiment [3], in experiment [16], in experiment [8] and in experiment [10] was “inactive” in each case. The Potency result in experiment [12] and in experiment [13] was “inactive” throughout. Further, the outcome in [4], in experiment [5], in [6], in [7], in experiment [9] and in experiment [11] was inactive. Besides, the Potency in experiment [14] is 35.6 µM (active).
Turning to `CCCCN1C=CN(C)C1`, the Potency in experiment [1] was 2.46 µM (active). For the same compound, the activity change, negative = inhibition in experiment [2] is 3.82% [at 18.9 µM]. The activity change, negative = cytotoxicity in [3] was -2.54% [at 18.9 µM]; in [5], -1.56% [at 15.8 µM]; in [8], -1.91% [at 19 µM]; in experiment [10] it was 5.38% [at 19 µM]; in experiment [12], -0.522% [at 19 µM]. In addition, the viability change, negative = cytotoxic in [4] is -11.6% [at 15.8 µM]. The figures for the activation in [6] and in experiment [13] were 4.63% [at 15.8 µM] and 3.9% [at 19 µM], respectively. The caspase activation in [9] was 1.6% [at 19 µM]. Further, the caspase-3/7 activation in experiment [11] is 0.127% [at 19 µM].
Take `CCN1C=CN(C)C1C` (stereo not drawn): the Potency entry in experiment [1], in [2], in experiment [3], in experiment [16], in experiment [8] and in experiment [12] was “inactive” in each case. Moreover, the Potency entry in experiment [13], in experiment [14] and in [15] was “inactive” each time. Moreover, the outcome in experiment [4], in experiment [5], in experiment [6], in experiment [7], in [9] and in experiment [11] was inactive.
For `CC(=O)N1C[C@H](O)C[C@H]1C(=O)O`, the Potency entry in [1], in experiment [3], in experiment [17], in experiment [8], in experiment [10] and in [12] was “inactive” throughout. In addition, the Potency entry in [13], in [19], in [20], in [14] and in experiment [15] was “inactive” each time. In addition, the result in experiment [4], in [5], in experiment [6], in [7], in [9] and in [11] was inactive. Besides, in experiment [18], the max activation is -1.61%.
As for `Cc1ncc(COP(=O)(O)O)c(C=O)c1O`, the Potency result in [1], in experiment [2], in [17], in experiment [16], in experiment [8] and in experiment [10] was “inactive” throughout. The Potency entry in experiment [12], in experiment [13], in [19], in [20] and in experiment [15] was “inactive” each time. For the same compound, the compound was called inactive in [4], in experiment [5], in experiment [6], in [7], in [9] and in experiment [11]. For the same compound, the max activation in [18] was -2.51%.
Turning to `Cc1nc(C2CCCCC2)c(-c2ccc(S(N)(=O)=O)c(F)c2)o1`, the Potency entry in experiment [1], in experiment [16], in experiment [8], in [10] and in experiment [12] was “inactive” each time. The Potency in [2] was 26.6 µM (active); in [13], 21.1 µM (active); in experiment [14], 13.8 µM (active); in [15], 38.9 µM (active). Further, the compound was classed as inactive in [4], in experiment [5], in experiment [6], in [7], in experiment [9] and in experiment [11].
